Consider 28 compounds from PubChem BioAssay (NCI).

Structures are written as SMILES. About 83,000 compounds went through this panel and 20% of them were active in at least one assay; those are over-represented in the sample as a whole.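 How to read the values: 0–100, growth inhibition (40 = 60% inhibited); 0, no net growth; -100 to 0, cell death (-40 = 40% of starting cells died; -100 = all dead).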 Unmarked numbers belong to inactive results. Calls of active or inactive are those of the source. How the source made its calls: active means growth percent below 10; inactive means the rest.

Experiment in all cases: NCI-60 one-dose screen, 48 h (100 = growth as untreated, 0 = no growth, -100 = all killed)
Conditions in all cases: 10 µM unless noted

The subject of experiment [1] is EKVX NSCLC.
The subject of experiment [2] is SN12C renal.
Experiment [3] relates to UO-31 renal.
The subject of experiment [4] is TK-10 renal.
For experiment [5], the system named is ACHN renal.
Experiment [6] concerns CAKI-1 renal.
Experiment [7] deals with A498 renal.
Experiment [8] concerns CCRF-CEM leukemia.
Experiment [9] deals with MOLT-4 leukemia.

`Cc1nn(-c2ccccc2)c2ncc3c(c12)C(=O)N(Cc1ccccc1)C3=O`: the growth was 37.3% in [1]; 23.7% in experiment [2]; -30.5% (active) in experiment [3]; -26% (active) in experiment [4]; -21.7% (active) in experiment [5]; -0.521% (active) in [6]. In experiment [7], the growth was -10.2% (active).
For the compound `COc1ccc(-c2c3c(nn2-c2ccc(N)cc2)CCc2cnoc2-3)cc1OC`, the growth is 102% in [1]; 92.4% in [2]; 62.1% in experiment [3]; 88.5% in experiment [4]; 81.7% in experiment [5]; 82.1% in experiment [6]. Also, the results for the growth in experiment [7], in experiment [8] and in experiment [9] were 85.3%, 61.5% and 86.4%, respectively.
As to `C=CC1=C(C(=O)O)N2C(=O)[C@@H](NC(=O)/C(=N\O)c3csc(N)n3)[C@H]2SC1` (stereo in doubt), the growth was 103% in [1]; 112% in experiment [2]; 91.7% in [3]; 122% in [4]; 96.7% in experiment [5]; 99.2% in experiment [6]. Further, the growth in [7] was 95.1%; in [8], 98.1%.
Consider `COC(=O)[C@]1(CCSC)N[C@H](c2cn(-c3ccccc3)nc2C)[C@@H]2C(=O)N(c3ccc(C)cc3)C(=O)[C@@H]21`, for which the growth was 106% in [1]; 101% in experiment [2]; 77.5% in experiment [3]; 104% in [4]; 90.7% in experiment [5]; 93.9% in [6]. Also, in [7], the growth is 77.2%.
In the case of `Cc1nn(-c2ccc(Cl)cc2)c2nc3c(nc12)C(=O)c1ccccc1-3`, the growth is 49.6% in experiment [1]; 78.8% in experiment [2]; 110% in experiment [3]; 94.1% in experiment [4]; 65.1% in [5]; 82.9% in experiment [6]. Besides, the growth in experiment [7] is -3.2% (active).
As for `CC(c1ccccn1)C(C)(O)C(C)c1ccccn1` (stereo not given), the growth in experiment [1] was 95.3%; in experiment [2], 103%; in experiment [3] it was 90.2%; in [4] it was 99.6%; in experiment [5], 103%; in [6], 104%. Also, the growth in [7] is 105%; in experiment [8], 114%; in experiment [9] it was 65.1%.
Regarding `ClC1=C(Cl)C(Cl)=C(Cl)C1=C/C=C/c1ccccc1`, the growth in experiment [1] was -6.52% (active); in experiment [2] it was -46% (active); in [3] it was -50.9% (active); in experiment [4], -5.53% (active); in experiment [5], -74% (active); in experiment [6], -4.48% (active). The results for the growth in experiment [7], in experiment [8] and in [9] were -87.4% (active), -21.4% (active) and -23.5% (active), respectively.
Take `CC[C@H](C)C(=O)O[C@H]1C[C@@H](C)C=C2C=C[C@H](C)[C@H](CC[C@@H]3C[C@@H](O)CC(=O)O3)[C@H]21`: the growth in [1] was 62.4%; in experiment [2] it was 42.5%; in experiment [3] it was 74.7%; in experiment [4], 104%; in experiment [5], 32.9%; in experiment [6], 20.7%. The growth was -27.9% (active) in experiment [7], 72.9% in [8] and 90.8% in [9].
Consider `CC(c1cc(Cl)ccc1O)c1cc(Cl)ccc1O`, for which the growth in [1] was 41.1%; in experiment [2] it was 39.5%; in [3], -7.88% (active); in [4] it was 90.7%; in [5] it was 41.4%; in experiment [6], 84.9%. The growth in [7] was 81.1%; in experiment [8] it was 33.5%; in experiment [9] it was 52.1%.
In the case of `C[C@@H]1CC[C@H]2[C@@H](C)C(O)O[C@@H]3O[C@]4(C)CC[C@@H]1[C@]32OO4` (stereo not given in full), the growth in [1] is 29.9%; in experiment [2], 23.6%; in experiment [3], 1.61% (active); in [4] it was 27.3%; in experiment [5] it was 22.1%; in experiment [6], 22.9%. Also, the values for the growth in experiment [7], in [8] and in [9] were 68.2%, 28.5% and 33.8%, respectively.
As for `CCC(C)CC(CC)NCCN1CCN(C(CC)CC(C)CC)C1=S` (stereo not given), the growth in [1] is 23%; in experiment [2], 36.9%; in [3], 41.4%; in [4], 58.5%; in experiment [5], 52.4%; in [6] it was 59.6%. In addition, the growth in [7] was 61.9%; in experiment [8] it was 24.3%; in [9], 38.5%.
`CCOC(=O)c1c2c(c(C)n1Cc1ccc(OC)cc1)-c1nc(N)ncc1CC2`: the growth is 98.8% in [1]; 95.3% in experiment [2]; 90% in [3]; 130% in experiment [4]; 106% in experiment [5]; 101% in [6]. In addition, the results for the growth in experiment [7], in experiment [8] and in experiment [9] were 111%, 126% and 93.6%, respectively.
Turning to `Clc1ccc(CCC(Cn2ccnc2)Sc2c(Cl)cccc2Cl)cc1` (stereo not given), the growth was 52.2% in experiment [1]; 55.6% in [2]; 30.5% in experiment [3]; 52.4% in experiment [4]; 65.4% in experiment [5]; 43.3% in experiment [6]. Further, the results for the growth in experiment [7], in experiment [8] and in [9] were 73.7%, 35.1% and 34.6%, respectively.
`O=C(CCc1nnc2sc(Cc3ccccc3Cl)nn12)c1nc2ccccc2[nH]1`: the growth in experiment [1] is 91.7%; in experiment [2], 91.8%; in experiment [3] it was 63%; in experiment [4], 144%; in [5], 84.7%; in experiment [6], 89%. Moreover, the growth in experiment [7] was 92.3%; in experiment [8] it was 96.1%; in [9] it was 72.9%.
For `COc1cc2c(cc1OCCCCCn1c(-c3ccc(OCc4ccccc4)cc3)nc3cc(N4CCOCC4)ccc31)N=C[C@@H]1CCCN1C2=O`, the growth in [1] was 52.5%; in [2], 23.2%; in [3], 0.0572% (active); in experiment [4] it was -13.3% (active); in experiment [5], -54.5% (active); in experiment [6], 18.5%. Besides, the growth in experiment [7] is -74.7% (active); in experiment [8], 8.03% (active); in [9] it was 23.7%.
In the case of `COc1ccc(/C=C2\COc3ccc(O)c(O)c3C2=O)cc1OC`, the growth is 42.2% in [1]; -67.7% (active) in [2]; -87.9% (active) in [3]; 5.44% (active) in experiment [4]; -56.3% (active) in [5]; 11.1% in experiment [6]. The growth in [7] is 105%; in experiment [8] it was -13.9% (active); in [9] it was -21.5% (active).
`O=C(Nc1ccc(Cl)cc1Cl)Nc1ccc(-c2cccnc2)cc1N1CCC(CO)CC1`: the growth in experiment [1] is 50.6%; in experiment [2], 30.7%; in experiment [3], 17%; in experiment [4], 52.8%; in experiment [5], 41.1%; in [6] it was 25.5%. Besides, the growth in [7] is 6.41% (active); in [8] it was 17.8%; in [9], -0.573% (active).
Regarding `CC1=NN(c2ccccc2Cl)C(=O)/C1=C\c1cn(S(=O)(=O)c2ccc(C)cc2)c2ccccc12`, the growth in experiment [1] is 98%; in [2], 97.5%; in experiment [3], 78.2%; in experiment [4], 167%; in experiment [5] it was 97.5%; in [6], 87.8%. The growth in [7] was 117%; in [8], 135%; in experiment [9], 173%.
Consider `CC[C@@H]1OC(=O)[C@H](C)[C@@H](O[C@H]2C[C@@](C)(OC)[C@@H](O)[C@H](C)O2)[C@H](C)[C@@H](O[C@@H]2O[C@H](C)C[C@H](N(C)C)[C@H]2O)[C@](C)(O)C[C@@H](C)[C@@H]2N[C@@H](COCCOC)O[C@H]([C@H]2C)[C@]1(C)O`, for which the growth is 102% in experiment [1]; 98.9% in experiment [2]; 81.5% in experiment [3]; 119% in [4]; 102% in experiment [5]; 96.6% in experiment [6]. Besides, the growth is 119% in [7], 82.4% in [8] and 90.1% in experiment [9].
As to `COc1ccc2c(c1)nc(N)c1c3cc(OC)c(OC)cc3cn21`, the growth was 73.1% in [1]; 56.4% in experiment [2]; 49.8% in experiment [3]; 48.9% in [4]; 46.4% in [5]; 28.5% in [6]. Moreover, the growth in experiment [7] was 35.9%; in [8], 47.1%; in [9], 76.4%.
`Cn1cc(-c2nc(-c3c[nH]c4ncc(F)cc34)cs2)c2cccnc21`: the growth in [1] is 84.3%; in [2], 101%; in [3], 100%; in experiment [4], 124%; in experiment [5], 93.7%; in experiment [6], 92.5%. The figures for the growth in [7], in [8] and in experiment [9] were 109%, 102% and 101%, respectively.
Regarding `CCCCc1nc(Cl)c(CO)n1Cc1ccc(-c2ccccc2-c2nn[nH]n2)cc1`, the growth in experiment [1] was 88.1%; in experiment [2], 99.3%; in experiment [3], 82.2%; in experiment [4], 108%; in [5], 107%; in [6], 90.5%. For the same compound, the growth in [7] was 119%; in experiment [8], 113%; in [9], 100%.
As for `Cc1cc(Cl)ccc1Nc1nc(C(F)(F)F)ccc1C(=O)NCC(=O)N/N=C/c1c(Cl)cccc1Cl`, the growth in experiment [1] is 48%; in experiment [2], 78.3%; in experiment [3], 65.9%; in experiment [4], 76.8%; in experiment [5], 57.7%; in experiment [6], 0.101% (active). In addition, the growth is 83.3% in experiment [7], 19.5% in experiment [8] and 50.8% in experiment [9].
Consider `CCOC(=O)C1=C(COCCN)NC(C)=C(C(=O)OC)C1c1ccccc1Cl` (stereo not given), for which the growth is 83.9% in experiment [1]; 75.9% in experiment [2]; 45.4% in experiment [3]; 67.8% in experiment [4]; 43.8% in [5]; 64.5% in [6]. Moreover, the growth in experiment [7] was 62.4%; in [8] it was 66.2%; in experiment [9], 67%.
Take `CCOC(=O)c1cc(-c2cccnc2)nc2c(Cl)cc(Cl)cc12`: the growth is 96.5% in experiment [1]; 86.6% in [2]; 75% in experiment [3]; 75.7% in [4]; 73.8% in experiment [5]; 105% in experiment [6]. Moreover, the growth in experiment [7] is 103%; in [8], 88.9%; in [9], 98.9%.
Consider `Oc1[nH]c2ccccc2c1/C=c1/ccc2c(c1)N=C(c1cc(F)cc(F)c1)N=2`, for which the growth is 70.7% in experiment [1]; 68.2% in experiment [2]; 60.2% in experiment [3]; 114% in [4]; 50.9% in [5]; 52.1% in experiment [6]. The values for the growth in experiment [7], in experiment [8] and in [9] were 60.5%, -3.33% (active) and 21%, respectively.
With `NC(N)=NC(N)=NCCCc1ccccc1`, the growth in experiment [1] was 31.8% [100 µM]; in experiment [2] it was 79.3% [100 µM]; in [3], 65.9% [100 µM]; in experiment [4], 63.3% [100 µM]; in experiment [5], 65.8% [100 µM]; in [6], 63.7% [100 µM]. Moreover, the values for the growth in experiment [7], in experiment [8] and in experiment [9] were 68.3% [100 µM], 69.1% [100 µM] and 73.8% [100 µM], respectively.
On to `O=C1c2nsnc2C(=O)c2c(F)c(F)c(F)c(F)c21`, for which the growth in experiment [1] is -13.9% (active); in [2] it was -94.8% (active); in experiment [3], -86.9% (active); in experiment [4] it was -98.9% (active); in experiment [5], -97.3% (active); in [6], -75.9% (active). The values for the growth in experiment [7], in experiment [8] and in experiment [9] were 10.1%, 6.36% (active) and -26.6% (active), respectively.
